According to PubChem BioAssay (NCATS):
Results filed as inconclusive are left out. Unless noted, calls come from the whole dose curve; as a rule, active = well fitted curve in either direction with a large enough effect (not every such curve was filed as active); inconclusive = small, poorly fitted or top-dose-only effect, or another doubt; inactive = flat fitted curve, though single readings scatter.

What was measured:
[1] = AP1 Signaling Pathway (AID 357); conditions: ME-180 AP-1-bla reporter, EGF-induced, beta-lactamase ratio, 5 h; at 17.2 µM (top of the series) unless noted;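 note: ME-180 reporter cells stimulated with EGF at its EC50 level; % is set by controls: 0 for no effect and ±100 for the full control effect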
Outline: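 First, ME-180 AP-1-bla cells were cultured overnight at 37 °C in low-serum Opti-MEM. Next, titrated compounds with EC50 EGF were incubated 5 hours. Finally, CCF4 was added for 2.5 hours and the 460/530 nm ratio recorded.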

[2] = Stat Signaling Pathway (AID 446); conditions: ME-180 SIE beta-lactamase reporter, IL-6 stimulated, 5 h; at 17.2 µM (top of the series) unless noted;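 note: ME-180 cervical cancer cells given 40 pM IL-6 alongside compound; SIE-controlled beta-lactamase reporter measured as 460/530 nm FRET emission ratio; % is set by controls: 0 for no effect and ±100 for the full control effect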
Outline: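 Reporter line: ME-180 cervical carcinoma, SIE-beta-lactamase. Treatment: compound with 40 pM IL-6, 5 hrs, 37 C, in low-serum OPTI-MEM with 10 mM HEPES pH 7.3. Detection: 460/530 nm fluorescence.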

[3] = biological target: Glucocorticoid receptor (Homo sapiens) (UniProt P04150); test: GR-GFP Redistribution (AID 450;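 active = compounds whose dose series gives a full or clear partial fitted curve of increased nuclear translocation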; note: potency is the fitted concentration of half-maximal effect)
Chain of Glucocorticoid receptor (Homo sapiens) (P04150 whole entry, looked up): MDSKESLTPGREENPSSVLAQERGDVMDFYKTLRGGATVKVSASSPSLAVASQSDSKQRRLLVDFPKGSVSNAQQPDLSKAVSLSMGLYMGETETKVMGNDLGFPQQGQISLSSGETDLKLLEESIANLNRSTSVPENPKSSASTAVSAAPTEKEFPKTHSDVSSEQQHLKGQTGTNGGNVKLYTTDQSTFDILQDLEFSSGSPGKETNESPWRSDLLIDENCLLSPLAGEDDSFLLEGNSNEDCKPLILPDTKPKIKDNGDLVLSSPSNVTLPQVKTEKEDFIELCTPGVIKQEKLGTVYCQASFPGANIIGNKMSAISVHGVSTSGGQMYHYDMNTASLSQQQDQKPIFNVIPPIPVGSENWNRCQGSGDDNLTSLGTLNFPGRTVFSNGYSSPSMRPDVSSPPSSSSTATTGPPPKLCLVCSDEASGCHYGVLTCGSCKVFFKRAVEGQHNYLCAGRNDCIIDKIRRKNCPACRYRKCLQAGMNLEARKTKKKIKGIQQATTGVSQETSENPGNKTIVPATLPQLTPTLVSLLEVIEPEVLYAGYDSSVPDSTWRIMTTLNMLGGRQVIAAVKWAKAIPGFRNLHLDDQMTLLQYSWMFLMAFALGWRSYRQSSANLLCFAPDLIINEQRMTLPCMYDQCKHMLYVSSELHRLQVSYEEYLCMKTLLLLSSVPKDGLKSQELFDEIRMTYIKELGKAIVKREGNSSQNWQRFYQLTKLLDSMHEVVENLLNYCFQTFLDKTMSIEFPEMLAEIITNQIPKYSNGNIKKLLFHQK

C=CCn1c(SCC(=O)OC)nc2sc3c(c2c1=O)CCN(C)C3
inactive: activity change, negative = inhibition [1] -12.5% | activity, negative = inhibition [2] 2.28% | Potency [3] > 20.6 µM

CCOc1cccc(-c2nnc3sc(-c4ccco4)nn23)c1
inactive: activity change, negative = inhibition [1] -1.16% | activity, negative = inhibition [2] -18.8% | Potency [3] > 20.6 µM

CC(C)Cc1nc(N2CCOCC2)c(C#N)c2c1CCC2
inactive: activity change, negative = inhibition [1] -16.4% | activity, negative = inhibition [2] -0.768% | Potency [3] > 20.6 µM
